Results published in PubChem BioAssay (Tox21).
Inconclusive results are not listed. Calls of active or inactive are those of the source. Unless noted, calls follow the shape of the dose curve; as a rule, active = well fitted curve in the direction sought with a large enough effect in the repeat runs; inconclusive = weak or mixed curves; inactive = no such curve, though single readings can be large; an effect the other way counts as inactive or inconclusive.

How the values were obtained:
[1] = qHTS assay to identify aromatase inhibitors - cell viability counter screen (AID 743084);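 also: cells stimulated with testosterone during compound exposure; nearly all actives have a fitted effect of over 55% in size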
[2] = molecular target: Aryl hydrocarbon receptor (Homo sapiens) (UniProt P35869); assay: qHTS assay to identify small molecule that activate the aryl hydrocarbon receptor (AhR) signaling pathway (AID 743085);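 also: HG2L7.5c1 human HepG2 liver cells with stably integrated DRE-driven firefly reporter; series mostly up to about 70 µM; nearly all actives have a fitted effect of over 15% in size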
Method in brief: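 24 h compound exposure, 37C, HepG2-derived HG2L7.5c1 cells with DRE-responsive luciferase. Readouts: fluorescence viability, then luminescence at room temperature after 30 min.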

[3] = qHTS assay to identify small molecule that activate the aryl hydrocarbon receptor (AhR) signaling pathway - cell viability counter screen (AID 743086);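 also: HepG2 liver cells carrying the AhR DRE luciferase reporter; series mostly up to about 70 µM; nearly all actives have a fitted effect of over 45% in size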
Method in brief: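 HepG2-AhR-luc (HG2L7.5c1) cells, 4000/well, were preincubated 5 h at 37C, exposed to compound in qHTS format for 24 hr at 37C, then given CellTiter-Fluor for 30 min; viability was read as fluorescence in the reporter wells.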

[4] = molecular target: Peroxisome proliferator-activated receptor gamma (Homo sapiens) (UniProt P37231); assay: qHTS assay to identify small molecule agonists of the peroxisome proliferator-activated receptor gamma (PPARg) signaling pathway (AID 743094; active = well fitted activation curve with a large enough effect in the signal ratio in the repeat runs, not every such curve was filed as active; the % refers to the signal ratio)
Method in brief: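 Fluorescence-based beta-lactamase readout in HEK293H PPARg UAS-bla cells after 17 h compound exposure (37C) and 1 h B/G FRET substrate incubation at room temperature.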

[5] = molecular target: Peroxisome proliferator-activated receptor gamma (Homo sapiens) (UniProt P37231); assay: qHTS assay to identify small molecule antagonists of the peroxisome proliferator-activated receptor gamma (PPARg) signaling pathway (AID 743191; calls by dose curve; also: series mostly up to about 63 µM; nearly all actives have a fitted effect of over 30% in size)
Method in brief: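 GeneBLAzer PPARg UAS-bla HEK293H cells carrying a UAS-driven beta-lactamase reporter were plated at 3000 cells/well, preincubated 5 h at 37C, then given compound for 17 h at 37C; LiveBLAzer B/G FRET substrate was read after 1 h at room temperature.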

[6] = qHTS assay to identify small molecule antagonists of the peroxisome proliferator-activated receptor gamma (PPARg) signaling pathway - cell viability counter screen (AID 743194); also: nearly all actives have a fitted effect of over 55% in size
Method in brief: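 PPARg-UAS-bla HEK293H cells were plated, rested 5 h at 37 C, then treated with compounds plus rosiglitazone (50 nM final) for 17 h at 37 C; viability was then read by CellTiter-Glo luminescence after 30 min at room temperature.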

[7] = qHTS assay for small molecule agonists of the antioxidant response element (ARE) signaling pathway (AID 743202; active = well fitted activation curve with a large enough effect in the signal ratio in the repeat runs, not every such curve was filed as active; the % refers to the signal ratio; also: potency is read from the fitted curve at half-maximal effect)
Method in brief: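 Following a 16 h, 37 C exposure of reporter HepG2 cells (ARE-driven beta-lactamase, 2,000 cells/well) to compounds, FRET substrate was applied for 2 h at room temperature and fluorescence intensity recorded.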

[8] = qHTS assay for small molecule agonists of the antioxidant response element (ARE) signaling pathway - cell viability counter screen (AID 743203; calls by dose curve; also: nearly all actives have a fitted effect of over 55% in size)
Method in brief: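 Parallel cytotoxicity read-out for the ARE-bla screen: HepG2 reporter cells, 16 hrs with compounds, then CellTiter-Glo luminescence.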

[9] = qHTS assay for small molecule activators of the heat shock response signaling pathway - cell viability counter screen (AID 743209); also: nearly all actives have a fitted effect of over 50% in size
Method in brief: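 To flag cytotoxic compounds, HSE-bla HeLa cells plated at 1500 cells/well were dosed for 5 h at 37 C, followed by the reporter FRET read and then CellTiter-Glo, with luminescence recorded 30 min after reagent addition.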

[10] = qHTS assay for small molecule activators of the heat shock response signaling pathway (AID 743210; active = well fitted activation curve with a large enough effect in the signal ratio in the repeat runs, with a control signal flat, not every such curve was filed as active; the % refers to the signal ratio; also: series mostly up to about 63 µM)
Method in brief: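 Heat shock element–beta-lactamase HeLa reporter cells; qHTS with compounds for 5 h at 37 C; detection by FRET substrate fluorescence after 2.5 h at RT.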

[11] = molecular target: Peroxisome proliferator-activated receptor delta (Homo sapiens) (UniProt Q03181); assay: qHTS assay to identify small molecule agonists of the peroxisome proliferator-activated receptor delta (PPARd) signaling pathway (AID 743212; calls by dose curve)
Method in brief: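 Beta-lactamase reporter read by fluorescence (LiveBLAzer B/G FRET, 2 h, room temperature). Test agents, in DMSO, incubated at 37 C with PPARd-bla HEK293H cells.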

[12] = qHTS assay to identify small molecule antagonists of the peroxisome proliferator-activated receptor delta (PPARd) signaling pathway - cell viability counter screen (AID 743213); also: nearly all actives have a fitted effect of over 50% in size
Method in brief: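 In this counter screen, HEK293H cells carrying a UAS-beta-lactamase reporter are co-treated with test compounds and 300 nM L165041 (final) for 17 h at 37 C; cell viability is quantified by CellTiter-Glo luminescence.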

[13] = molecular target: Peroxisome proliferator-activated receptor delta (Homo sapiens) (UniProt Q03181); assay: qHTS assay to identify small molecule antagonists of the peroxisome proliferator-activated receptor delta (PPARd) signaling pathway (AID 743215; active = well fitted inhibition curve with a large enough effect in the signal ratio in the repeat runs, not every such curve was filed as active; the % refers to the signal ratio;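 also: cells stimulated with agonist L165041 at 300 nM final during compound exposure; series mostly up to about 62 µM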)
Method in brief: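 Screen format: qHTS, antagonist mode. HEK293H PPARd-bla cells received compound and 300 nM L165041 (final), 17 h, 37 C. Beta-lactamase detected via FRET substrate fluorescence, 2 h, room temperature.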

[14] = molecular target: Bile acid receptor (Homo sapiens) (UniProt Q96RI1); assay: qHTS assay to identify small molecule antagonists of the farnesoid-X-receptor (FXR) signaling pathway (AID 743217; active = well fitted inhibition curve with a large enough effect in the signal ratio in the repeat runs, not every such curve was filed as active; the % refers to the signal ratio)
Method in brief: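 Quantitative HTS, beta-lactamase reporter format: FXR-UAS-bla HEK 293T cells co-treated 16 h at 37 °C with compounds and 50 uM final chenodeoxycholic acid, then read by B/G FRET fluorescence.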

[15] = molecular target: Bile acid receptor (Homo sapiens) (UniProt Q96RI1); assay: qHTS assay to identify small molecule agonists of the farnesoid-X-receptor (FXR) signaling pathway (AID 743220; active = well fitted activation curve with a large enough effect in the signal ratio in the repeat runs, not every such curve was filed as active; the % refers to the signal ratio)
Method in brief: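 FXR-UAS-bla HEK 293T cells carrying a UAS-driven beta-lactamase reporter were plated for 5 h at 37C/5% CO2, then exposed to DMSO-dissolved Tox21 10K compounds for 16 h at 37C. A LiveBLAzer B/G FRET substrate was loaded for 2 h at room temperature before fluorescence reading.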

[16] = qHTS assay to identify small molecule antagonists of the farnesoid-X-receptor (FXR) signaling pathway - cell viability counter screen (AID 743221; active = well fitted cell-killing curve with a large enough effect in the repeat runs, not every such curve was filed as active; also: nearly all actives have a fitted effect of over 50% in size)
Method in brief: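 In GeneBLAzer FXR-UAS-bla HEK 293T cells stimulated with 50 uM chenodeoxycholic acid (final), compounds acted for 16 h at 37 C. Viability was assessed afterwards by CellTiter-Glo luminescence.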

[17] = molecular target: Vitamin D3 receptor (Homo sapiens) (UniProt P11473); assay: qHTS assay to identify small molecule agonists of the vitamin D receptor (VDR) signaling pathway (AID 743222; calls by dose curve)
Method in brief: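 Using LiveBLAzer B/G FRET detection, agonism was scored in VDR-bla cells exposed overnight (16 h, 37C) to DMSO-dissolved compounds; substrate incubation was 2 h at room temperature.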

[18] = molecular target: Vitamin D3 receptor (Homo sapiens) (UniProt P11473); assay: qHTS assay to identify small molecule antagonists of the vitamin D receptor (VDR) signaling pathway (AID 743223; active = well fitted inhibition curve with a large enough effect in the signal ratio in the repeat runs, not every such curve was filed as active; the % refers to the signal ratio)
Method in brief: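 Agonist 1alpha,25-dihydroxyvitamin D3 (3 nM in well) was added with each compound to VDR-bla cells preincubated 4 h. Cells stood 16 h at 37C, then FRET substrate 2 h at room temperature; fluorescence intensity recorded.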

[19] = qHTS assay to identify small molecule agonists of the peroxisome proliferator-activated receptor delta (PPARd) signaling pathway - cell viability counter screen (AID 743211); also: nearly all actives have a fitted effect of over 55% in size
Method in brief: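 Luminescent ATP viability assay (CellTiter-Glo, 30 min RT) in UAS-bla HEK293H cells carrying the PPAR delta reporter construct, 3000 cells/well, after a 17 h compound treatment at 37 C.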

[20] = qHTS assay to identify small molecule agonists of the farnesoid-X-receptor (FXR) signaling pathway - cell viability counter screen (AID 743218); also: nearly all actives have a fitted effect of over 45% in size
Method in brief: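 Same-well cytotoxicity check on FXR-UAS-bla HEK 293T cells: 5 h attachment, 16 h compound at 37 C, CellTiter-Glo luminescence read at room temperature after 30 min.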

Measured: Potency

Chain of Vitamin D3 receptor (Homo sapiens) (P11473 whole entry, looked up): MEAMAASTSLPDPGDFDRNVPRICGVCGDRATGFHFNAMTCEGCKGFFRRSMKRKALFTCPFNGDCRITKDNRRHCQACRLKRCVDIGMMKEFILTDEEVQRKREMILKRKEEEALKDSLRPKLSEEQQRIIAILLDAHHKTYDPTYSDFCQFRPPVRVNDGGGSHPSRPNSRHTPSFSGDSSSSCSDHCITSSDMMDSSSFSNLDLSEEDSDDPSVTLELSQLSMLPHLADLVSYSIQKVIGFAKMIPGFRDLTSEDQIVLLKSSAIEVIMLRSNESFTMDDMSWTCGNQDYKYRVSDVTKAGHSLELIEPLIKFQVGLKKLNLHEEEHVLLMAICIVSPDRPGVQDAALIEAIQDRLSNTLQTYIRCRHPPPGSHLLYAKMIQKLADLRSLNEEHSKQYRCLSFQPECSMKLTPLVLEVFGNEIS
Chain of Bile acid receptor (Homo sapiens) (Q96RI1 whole entry, looked up): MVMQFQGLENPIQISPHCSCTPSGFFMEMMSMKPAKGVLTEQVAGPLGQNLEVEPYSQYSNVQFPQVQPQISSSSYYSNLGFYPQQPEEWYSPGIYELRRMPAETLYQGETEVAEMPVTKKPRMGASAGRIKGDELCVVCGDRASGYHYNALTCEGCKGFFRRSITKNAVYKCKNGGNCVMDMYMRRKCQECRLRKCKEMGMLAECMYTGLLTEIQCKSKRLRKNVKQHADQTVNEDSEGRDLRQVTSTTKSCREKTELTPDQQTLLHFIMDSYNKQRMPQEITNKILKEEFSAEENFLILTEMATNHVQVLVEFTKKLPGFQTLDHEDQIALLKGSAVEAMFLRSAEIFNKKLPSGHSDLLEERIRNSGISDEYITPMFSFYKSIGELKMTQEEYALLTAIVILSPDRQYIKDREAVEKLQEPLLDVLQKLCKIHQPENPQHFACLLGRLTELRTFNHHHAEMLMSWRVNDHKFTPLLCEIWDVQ
Chain of Peroxisome proliferator-activated receptor delta (Homo sapiens) (Q03181 whole entry, looked up): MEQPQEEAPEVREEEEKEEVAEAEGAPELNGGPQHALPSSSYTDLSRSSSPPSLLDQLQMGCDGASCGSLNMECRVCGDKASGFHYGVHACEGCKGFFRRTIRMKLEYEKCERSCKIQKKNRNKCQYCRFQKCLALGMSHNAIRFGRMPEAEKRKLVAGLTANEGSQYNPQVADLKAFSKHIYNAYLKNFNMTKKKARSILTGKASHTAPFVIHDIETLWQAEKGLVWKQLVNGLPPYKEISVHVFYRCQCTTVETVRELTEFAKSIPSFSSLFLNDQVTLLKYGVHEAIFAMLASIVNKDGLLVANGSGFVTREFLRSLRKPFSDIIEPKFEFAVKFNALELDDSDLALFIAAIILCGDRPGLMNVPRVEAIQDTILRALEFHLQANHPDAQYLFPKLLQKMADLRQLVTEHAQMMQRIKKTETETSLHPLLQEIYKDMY
Chain of Aryl hydrocarbon receptor (Homo sapiens) (P35869 whole entry, looked up): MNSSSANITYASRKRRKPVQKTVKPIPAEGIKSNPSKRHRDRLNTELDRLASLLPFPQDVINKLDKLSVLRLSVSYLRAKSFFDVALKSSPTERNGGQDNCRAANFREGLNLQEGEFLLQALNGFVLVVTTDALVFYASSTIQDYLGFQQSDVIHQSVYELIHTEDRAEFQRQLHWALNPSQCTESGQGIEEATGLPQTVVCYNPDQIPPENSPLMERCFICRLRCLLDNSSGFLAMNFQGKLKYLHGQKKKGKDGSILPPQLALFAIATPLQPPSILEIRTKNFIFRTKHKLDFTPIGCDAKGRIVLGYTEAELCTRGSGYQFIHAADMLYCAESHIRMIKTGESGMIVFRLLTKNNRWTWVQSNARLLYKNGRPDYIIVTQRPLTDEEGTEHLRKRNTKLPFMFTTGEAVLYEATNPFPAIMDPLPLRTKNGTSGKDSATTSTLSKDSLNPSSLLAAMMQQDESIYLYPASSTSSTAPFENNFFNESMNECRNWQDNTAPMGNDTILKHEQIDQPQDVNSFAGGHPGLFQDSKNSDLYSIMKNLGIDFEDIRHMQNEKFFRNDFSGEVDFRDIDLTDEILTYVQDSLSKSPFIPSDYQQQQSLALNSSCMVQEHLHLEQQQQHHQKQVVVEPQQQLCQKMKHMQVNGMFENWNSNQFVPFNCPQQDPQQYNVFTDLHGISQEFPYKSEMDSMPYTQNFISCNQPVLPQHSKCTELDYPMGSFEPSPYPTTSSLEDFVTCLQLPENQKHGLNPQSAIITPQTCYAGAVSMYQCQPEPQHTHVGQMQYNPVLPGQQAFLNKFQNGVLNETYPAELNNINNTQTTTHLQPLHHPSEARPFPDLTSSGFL
Chain of Peroxisome proliferator-activated receptor gamma (Homo sapiens) (P37231 whole entry, looked up): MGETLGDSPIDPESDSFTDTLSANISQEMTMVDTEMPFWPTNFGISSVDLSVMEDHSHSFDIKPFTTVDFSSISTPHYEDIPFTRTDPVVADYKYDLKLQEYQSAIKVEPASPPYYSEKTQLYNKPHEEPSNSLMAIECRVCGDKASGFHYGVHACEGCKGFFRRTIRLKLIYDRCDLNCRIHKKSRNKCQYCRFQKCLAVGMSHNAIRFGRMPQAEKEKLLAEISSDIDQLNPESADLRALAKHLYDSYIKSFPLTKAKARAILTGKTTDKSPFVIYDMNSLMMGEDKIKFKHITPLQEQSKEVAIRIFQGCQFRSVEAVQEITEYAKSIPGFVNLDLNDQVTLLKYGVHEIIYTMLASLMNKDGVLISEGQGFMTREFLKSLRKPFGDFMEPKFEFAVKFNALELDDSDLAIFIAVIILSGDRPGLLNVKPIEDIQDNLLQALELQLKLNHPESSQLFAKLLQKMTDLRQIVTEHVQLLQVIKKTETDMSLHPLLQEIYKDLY

O=NN1CCCC1
not listed: [19] | [20]
inactive: all other assays above

CC(C)N1C(=O)c2ccccc2NS1(=O)=O
not listed: [14] | [15] | [18]
inactive: all other assays above

O=[N+]([O-])c1ccc([As](=O)(O)O)cc1
active: [7] 54.5 µM
not listed: [14] | [15]
inactive: all other assays above

O=C1CCCN1
not listed: [17] | [18]
inactive: all other assays above

c1cc2c3c(cccc3c1)CC2
not listed: [14] | [15] | [16] | [17] | [18]
inactive: all other assays above

CC(Oc1ccc(Cl)cc1Cl)C(=O)O (stereo not drawn)
not listed: [11] | [13]
inactive: all other assays above

CCOP(OCC)OCC
not listed: [11] | [13] | [17] | [18]
inactive: all other assays above

CC(C)C#N
not listed: [14] | [15] | [16] | [17] | [18] | [19]
inactive: all other assays above

COCCl
inactive: all assays above

CC1C=[C-]C=C1.[C-]#[O+].[C-]#[O+].[C-]#[O+].[Mn]
not listed: [20]
inactive: all other assays above

CN=C=S
not listed: [19]
inactive: all other assays above

CCCCCCCCCl
not listed: [16]
inactive: all other assays above

Cc1ccccc1O
not listed: [14] | [15]
inactive: all other assays above

CCC[N+](=O)[O-]
not listed: [19]
inactive: all other assays above

C1CC2OC2CC1C1CO1 (stereo not drawn)
inactive: all assays above

O=S(=O)(c1ccc(O)cc1)c1ccc(O)cc1
inactive: all assays above
